Sampled rows, rich in hits. Any-hit rate of the full collection: about 0.67%.
Vc quorum ag – induces V. cholerae light production without autoinducers; V. cholerae BH1578 lux reporter, luminescence, 6 h; activation, % at 18.7 µM; 350,000 tested, 0.16% active; in the data active means activation mostly above about 9.7%, no sharp cut-off
Sa RN4220 lethal – S. aureus RN4220 growth inhibition; OD600, 16 h; AID 1259311; inhibition, % (no concentration beside the values); 330,000 tested, 0.33% active; in the data active means inhibition above about 85%
TcdB inh – inhibitors of Clostridioides difficile toxin B glycohydrolase; inhibition, % at 9.99 µM; 350,000 tested, 0.24% active; TcdB glycohydrolase enzymatic assay, plate reader; P18177; AID 652162; in the data active means inhibition above about 10%
ugtP null kill – kills S. aureus RN4220 lacking UgtP; S. aureus RN4220 ugtP deletion, OD600 growth, 16 h; growth inhibition, % (no concentration beside the values); 330,000 tested, 0.54% active; in the data active means growth inhibition above about 68%
Of the large screens only hits and unclear results are named; the others gave an inactive call; ! = a repeat was not active.

O=C(OCC#CCSc1nnc(-c2cccc3ccccc23)o1)c1ccc(Br)cc1	none
CNC(C)C(=O)NC(C(=O)N1CCCC1C(=O)NNc1ccccc1)C(C)C (stereo not given)	none
CCCCOc1ccc(NC(=O)c2cnc(C)cn2)cc1	Vc quorum ag 17.5 (no result: TcdB inh)
CC(=NN=C(N)SC1CC(=O)N(c2ccc(Cl)c(Cl)c2)C1=O)c1cccs1 (stereo not given)	Sa RN4220 lethal 100, ugtP null kill 99 (no result: Vc quorum ag, TcdB inh)
CCn1c(-c2ccccc2)c(C(=O)CCl)c2ccccc21	Sa RN4220 lethal 97, ugtP null kill 99
COc1cc(Cn2c(-c3ccc(O)c(OC)c3)nc3ccccc32)ccc1O	TcdB inh 15
COc1ccc(-c2n[nH]c(C(F)(F)F)c2-c2cc3ccccc3o2)c(O)c1	Sa RN4220 lethal 100.4, ugtP null kill 100.3 (no result: TcdB inh)
Cc1c(CC(=O)O)c(=O)oc2c(C)c3occ(-c4ccc(Br)cc4)c3cc12	none (no result: Sa RN4220 lethal, ugtP null kill)
O=c1c(-c2nnc(SCc3ccc(Cl)c(Cl)c3)o2)cccn1Cc1ccccc1	ugtP null kill 86 (no result: TcdB inh)
COc1ccc(Cl)cc1NC(=O)Cn1c(NCCO)nc2ccccc21	TcdB inh 27.3
O=S(=O)(/N=C(\Sc1ccccc1)c1ccccc1)c1ccc(Cl)cc1	none (no result: Sa RN4220 lethal, TcdB inh, ugtP null kill)
Cn1c(/C=C/c2ccccc2)nc2ccccc2c1=O	none
CCCCCCCOC(=O)C[N+](C)(C)CCOC1CC2CCC1(C)C2(C)C (stereo not given)	Sa RN4220 lethal 100.2, ugtP null kill 100.2
CC(C)C(=O)NC(c1cccs1)c1cc([N+](=O)[O-])c2cccnc2c1O (stereo not given)	none (no result: TcdB inh)
O=C(NN=Cc1cc([N+](=O)[O-])ccc1O)C1CC1	Sa RN4220 lethal 90 (no result: Vc quorum ag, TcdB inh)
Cn1c(=O)[nH]c(=O)c2c1[nH]c(=S)n2CCCc1ccccc1	TcdB inh 12.2
Cc1cccc(NC(=O)CCOc2ccccc2)c1C	none
O=S(=O)(Nc1cccc(-c2nc3cccnc3s2)c1)c1ccc2c(c1)CCCC2	ugtP null kill 93
COc1cc(C=NNC(=O)C2(O)c3ccccc3-c3ccccc32)ccc1O	none (no result: Vc quorum ag, TcdB inh)
CN(C/C=C/C#CC(C)(C)C)Cc1cccc2ccccc12	none (no result: Sa RN4220 lethal, ugtP null kill)
COc1ccc(OC)c(/C=C/c2ccnc3ccccc23)c1	none (no result: Sa RN4220 lethal, ugtP null kill)
O=C1c2cccc3cccc(c23)C(=O)N1CCN1CCN(C(=S)Nc2ccccc2)CC1	Sa RN4220 lethal 92.7, ugtP null kill 97.8 (no result: TcdB inh)
O=[N+]([O-])c1cccc(N/N=C/c2cc([N+](=O)[O-])ccc2O)c1	none (no result: Sa RN4220 lethal, ugtP null kill)
NC(N)=NC(=O)c1nc(Cl)c(N)nc1N	ugtP null kill 98!
Cc1ccc(C=NNC(=O)C2COc3cc4ccccc4cc3O2)o1 (stereo not given)	none (no result: Vc quorum ag, TcdB inh)
Cc1ccc(NC(=O)OC(C)N2CCCCC2)cc1NC(=O)OC(C)N1CCCCC1 (stereo not given)	TcdB inh 11
CCCSc1nc2c([nH]1)c(=O)n(C)c(=S)n2C	TcdB inh 10.4 (no result: Sa RN4220 lethal, ugtP null kill)
O=[N+]([O-])/C=C/c1cn(Cc2ccc(Cl)cc2)c2ccccc12	Sa RN4220 lethal 90
O=c1[nH]nc(-c2ccc(F)cc2)cc1Cc1ccccc1	TcdB inh 10.1
COc1cccc(C=NNC(=O)C(=O)N2CCCCCC2)c1OC	none (no result: Vc quorum ag, TcdB inh)
CN(C)c1ccc(C(=O)OCC#CCSc2nnc(-c3cccc4ccccc34)o2)cc1	TcdB inh 13.5
O=C(CN1CCCCC1)Nc1ccc(Br)cc1[N+](=O)[O-]	Vc quorum ag 48
O=C(C1=CC(c2ccccc2)CC(OCCCCO)O1)N1CCN(Cc2ccc3c(c2)OCO3)CC1 (stereo not given)	none (no result: Vc quorum ag, TcdB inh)
O=C(NC=NO)C1=NOC(CNc2ncc(C(F)(F)F)cc2Cl)C1 (stereo not given)	none (no result: Vc quorum ag, TcdB inh)
Cc1ccc(S(=O)(=O)Oc2ccccc2/C=C2/SC(=O)NC2=O)cc1	TcdB inh 10
COc1cc(OC)c(OC)cc1/C=C/c1ccnc2ccccc12	TcdB inh 18.7 (no result: Vc quorum ag, Sa RN4220 lethal, ugtP null kill)
COc1ccc2nccc(/C=C/c3ccnc4ccc(OC)cc34)c2c1	TcdB inh 12.9
CNC(=O)C[C@H]1CC[C@@H]2[C@H](COc3ccc(NC(=O)Nc4ccc(C)cc4)cc3C(=O)N2C)O1	TcdB inh 10.7 (no result: Vc quorum ag, Sa RN4220 lethal, ugtP null kill)
CCN1CC2C3C(=O)N(C)C(=O)C3[C@](Cc3ccccc3)(C1=O)N2C(=O)c1ccc(F)cc1 (stereo not given in full)	none (no result: Vc quorum ag, TcdB inh)
Cc1c(Cl)cnn1CC(=O)NC1C(=O)N2C(C(=O)O)=C(CSc3nnnn3C)CSC12 (stereo not given)	Sa RN4220 lethal 100.2, ugtP null kill 100.5
O=C(O)C1C(=O)NCC1c1ccccc1 (stereo not given)	TcdB inh 24
COc1cc(C=CC(=O)c2ccc([N+](=O)[O-])o2)ccc1O	ugtP null kill 99.1 (no result: Vc quorum ag, TcdB inh)
Cc1ccc(NC2=CC(=NS(=O)(=O)c3cccs3)c3ccccc3C2=O)cc1C	none (no result: Vc quorum ag, TcdB inh)
O=C(NC(CO)C(O)c1ccc([N+](=O)[O-])cc1)C(Cl)Cl (stereo not given)	Sa RN4220 lethal 89.1, ugtP null kill 95.5
O=C1NCC(c2ccccc2)C1C(=O)NN=Cc1ccc(Cl)s1 (stereo not given)	none (no result: Vc quorum ag, TcdB inh)
COc1ccc(C=NNC(=O)c2ccc(NC(=O)C3CCCCC3)cc2)cc1O	none (no result: Vc quorum ag, TcdB inh)
FC(F)(F)c1cc(CCN2CCNCC2c2ccccc2)cc(C(F)(F)F)c1 (stereo not given)	none (no result: Vc quorum ag, TcdB inh)
O=C(CNC(=O)c1ccc(Br)cc1)NN=Cc1cccnc1	none (no result: Vc quorum ag, TcdB inh)
COc1cc(SC)ccc1C(=O)NCCOc1ccc(Cl)cc1	none
Cc1ccc2c(C)c3ccc4ccccc4c3c[n+]2c1	TcdB inh 11.5 (no result: Vc quorum ag, Sa RN4220 lethal, ugtP null kill)
O=Nc1c2nc3ccccc3n(O)c-2c2ccccc12	ugtP null kill 90 (no result: TcdB inh)
O=C(Cn1sc2ccccc2c1=O)NC12CC3CC(CC(C3)C1)C2	Sa RN4220 lethal 106, ugtP null kill 101 (no result: TcdB inh)
COc1ccc(NCc2nn(CC(=O)c3ccc(Br)cc3)c3[n+]2CCCCC3)cc1	none
O=C(/C=C/c1cc(Br)ccc1O)c1ccco1	Sa RN4220 lethal 91, ugtP null kill 92
C(=Nn1cnnc1SCc1ccccc1)c1ccco1	none (no result: Vc quorum ag, TcdB inh)
CCOC(=O)C1C2COc3ccc(Cl)cc3C2N2C(=O)CN(Cc3ccccc3)C(=O)[C@@]12C (stereo not given in full)	none (no result: Vc quorum ag, TcdB inh)
CC(C)C1COC(NC2=NC(C(C)C)CO2)=N1 (stereo not given)	none (no result: Vc quorum ag, TcdB inh)
COc1ccccc1CNC(=O)CNC(=O)N1CC(=O)Nc2ccccc21	TcdB inh 11
CC(=NNc1ccccc1)c1cc2ccccc2oc1=O	none (no result: Vc quorum ag, TcdB inh)
Cc1ccc(NC(=O)N2CCCCC2)cc1NC(=O)N1CCCCC1	none
COc1ccc(/C=N\NC(=O)C2COc3ccccc3O2)cc1O (stereo not given)	none (no result: Sa RN4220 lethal, ugtP null kill)
COc1cc(C=NNC(=O)Cn2nnc3ccccc32)ccc1O	none (no result: Vc quorum ag, TcdB inh)

Screens deposited in PubChem by several laboratories.
